Assay outcomes: PubChem BioAssay, National Center for Advancing Translational Sciences (NCATS)
Only some compounds are listed: those with a hit (about 1.1% of all), similar ones and a draw of the others.
ALOX12 inh: inhibitors of human 12S-lipoxygenase ALOX12. purified 12hLO, xylenol orange hydroperoxide absorbance. Potency, µM (series often up to 108 µM), for inactives: at the top dose activity change, negative = inhibition, usual class: inhibitors. actives 1.1% (n = 580,000); further: on the % scale 0 is the no-effect control and ±100 the full control effect
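Hydroperoxide product was detected by ferrous iron/xylenol orange as the 573 to 405 nm absorbance ratio. Arachidonic acid at 40 uM (final) was turned over for 30 min at room temperature by 150 nM human 12hLO, pH 7.0 Hepes buffer, after 15 min compound preincubation.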
TSG101-PTAP inh: blocks PTAP/TSG101 interaction to inhibit HIV-1 budding. 340,000 tested, under 10 active. Fluorescence polarization, FITC-PTAP peptide / Tsg101 binding. Potency, µM (top dose mostly 115 µM), for the others: top-dose activity change, negative = inhibition, hits mostly inhibitors. Q99816; active means well fitted inhibition curve with a large enough effect in the main read-out, with a control signal flat, not every such curve was filed as active; inconclusive means small, poorly fitted or top-dose-only effect, or effect the other way, or a change in a side signal; inactive means no such curve, though single readings can be large or run the other way; further: % of control where 0% means no effect
Target sequence (Q99816 whole entry, looked up): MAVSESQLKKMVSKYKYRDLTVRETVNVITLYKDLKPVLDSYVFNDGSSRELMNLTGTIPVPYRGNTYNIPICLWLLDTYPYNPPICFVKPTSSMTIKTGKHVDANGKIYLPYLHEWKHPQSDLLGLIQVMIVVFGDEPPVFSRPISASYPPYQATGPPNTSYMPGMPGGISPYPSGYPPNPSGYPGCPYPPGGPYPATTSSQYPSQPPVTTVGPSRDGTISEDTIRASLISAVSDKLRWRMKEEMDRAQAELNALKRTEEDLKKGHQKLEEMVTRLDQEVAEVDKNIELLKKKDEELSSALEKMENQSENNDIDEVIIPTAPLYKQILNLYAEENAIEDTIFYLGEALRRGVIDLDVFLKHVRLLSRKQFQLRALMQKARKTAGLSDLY
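Fluorescence polarization binding of Tsg101 binding domain (10 uM final) to FITC-labeled PTAP peptide (50 nM final) in HEPES pH 7.5 buffer with NaCl, Tween 20, EDTA, TCEP. Compounds added before peptide; binding 20 min at RT.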
USP2a inh: USP2a (human) protease inhibition; O75604; USP2 core, Ub-CHOP2 coupled fluorogenic reporter, 485/531; Potency, µM (top dose mostly 38.3 µM), inactives show at the highest dose activity change, negative = inhibition, usual class: inhibitors; actives 0.01% (n = 330,000);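 further: plate controls were DMSO wells for no effect and full inhibition by NEM control for full effect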
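Deubiquitinase activity read as fluorescence (485/531 nm) after Ub-CHOP2 cleavage activates the enterokinase reporter on its substrate; USP2 core 10nM, Ub-CHOP2 and substrate 25nM each, 30min compound preincubation then 60min RT; data normalized to NEM, curves fitted.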
Eya2 inh: blocks the phosphatase activity of human Eya2; O00167; recombinant Eya2, OMFP fluorescence dephosphorylation (OMFP is methylfluorescein phosphate); Potency, µM (doses to about 76.9 µM), for the others: at the top dose activity, negative = inhibition, most hits filed as inhibitors; actives 0.006% (n = 330,000); AID 488837; further: on the % scale 0 is the no-effect control and ±100 the full control effect
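Eya2 protein (added as 0.2 uM solution) was preincubated with compound for 10 min at ambient temperature in 50 mM HEPES pH 7.5, 50 mM NaCl, 5 uM MgCl2, 0.05% BSA, 1 mM DTT. OMFP (added at 50 uM) then reacted 10 min; fluorescence read at 485/525 nm.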
The depositor's hits bear a star; ? = inconclusive; · = no result given; ! = a repeat was not active; [ ] = another dose, or the depositor's remark. Unless noted, the call rests on the fitted dose curve; in most records, active means well fitted curve in the direction sought with a large enough effect; inconclusive means small, poorly fitted or top-dose-only effect, or another doubt; inactive means no such curve, though single readings can be large; an effect the other way counts as inactive or inconclusive. Potency means the concentration at half of the fitted maximal effect.

SMILES | ALOX12 inh | TSG101-PTAP inh | USP2a inh | Eya2 inh
Cc1ccc(CN(C(=O)COc2ccc(Br)cc2)c2ccccn2)o1 | -9.9% | · | · | ·
Cc1ccc(C)c(NC(=S)N/N=C2\CCc3ccccc32)c1 | 22.4µM* | -1.6% | 2.7% | 8.2%
O=C(O)c1c2c(nc3ccccc13)/C(=C/c1ccccc1[N+](=O)[O-])CCC2 | ? | -1.8% | 0.0% | 3.9%
Cc1ccc(NCc2n[nH]c(=S)n2-c2ccccc2)cc1 | 28.2µM* | 0.5% | -0.5% | 9.5%
O=C(N[C@@H]1C[C@H](Cn2cc(-c3cccnc3)nn2)[C@@H](O)[C@H]1O)C1CCCC1 | 80.3% | · | · | ·
CC(=O)C1=C(C)N(Cc2ccc(F)cc2)C(=S)NC1c1cccc(Cl)c1 (stereo unspecified) | 44.7µM* | · | · | ·
CC1CCC(NC(=O)c2cc(-c3ccccc3)nc3ccccc23)CC1 (stereo unspecified) | 0.794µM* | · | · | ·
CCOC(=O)c1[nH]c(C)c(C(=O)OCC2CC2(Cl)Cl)c1C (stereo unspecified) | 54.3% | · | · | ·
Nc1ccccc1N=c1ssnc1Cl | ? | -4.0% | -0.8% | 11.0%
O=C(C[C@@H]1CCNC[C@@H]1Cc1cc(-c2ccccc2)on1)N1CCC(Cc2ccccc2)CC1 | 2.5% | · | · | ·
CNc1nc(-c2ccoc2)nc2ccccc12 | 35.5µM* | · | · | ·
Cc1cccc(NC(=S)N2CCCC2)c1 | 0.0% | -1.0% | 2.1% | 8.7%
Cc1cc(C(=O)OCC(=O)c2cccc([N+](=O)[O-])c2)c2cccc(C)c2n1 | -5.2% | -0.3% | 11.2µM* | ?
O=C1OC(c2ccccc2)(c2ccccc2)c2ccccc21 | -8.0% | 0.2% | · | ·
CC(C)(C)C(=O)/C=c1/[nH]c(=O)/c(=C/c2ccc(C(F)(F)F)cc2)s1 | 20.0% | · | · | ·
COc1ccccc1N1CCN([C@@H]2[C@H](O)[C@H](CO)O[C@@H]2CNC(=O)c2ccccc2)CC1 | 22.4µM* | · | · | ·
COc1ccc(CN2C(=O)CO[C@H]3CN(Cc4c[nH]c5ccccc45)C[C@H]32)cc1 | 39.8µM* | · | · | ·
C=C(C)Cn1c(SCC(=O)Nc2ccccc2)nc2c1c(=O)[nH]c(=O)n2C | -24.4% | · | · | ·
COc1cc(C2CC(=O)N3CN(c4ccccc4C)CSC3=C2C#N)cc(OC)c1OC (stereo unspecified) | ? | · | -5.1% | -1.5%
Cc1cc(C)c2cc3c(N)c(C(=O)N4CCc5ccccc5C4)sc3nc2c1 | -62.1% | ? | 2.4% | -11.9%
COc1cc(/C=C(\C#N)c2nc3ccc(C)cc3[nH]2)c([N+](=O)[O-])cc1OC | -1.5% | 0.3% | 4.0% | 9.5%
COc1ccc(-c2cnc3[nH]cc(CC(=O)N4CCC(OC)CC4)c3c2)cc1 | 5.8%[176 µM] | · | · | ·
COCc1cn(C[C@H]2C[C@@H](NCc3cccnc3)[C@H](O)[C@@H]2O)nn1 | 22.4µM* | · | · | ·
O=C1C(=O)N(CCCO)C(c2ccc(Br)cc2)/C1=C(\O)c1ccc(Br)cc1 (stereo unspecified) | 35.5µM* | -8.7% | -1.5% | -13.3%
COc1cc(-c2ccc(Nc3ccccc3C(=O)O)c(OC)c2)ccc1Nc1ccccc1C(=O)O | 35.5µM* | -5.3% | -2.2% | 1.2%
SMILES | ALOX12 inh | TSG101-PTAP inh | USP2a inh | Eya2 inh
Cc1cc2nc3n(c(=O)c2n1CC(=O)Nc1ccc(Cl)cc1F)CCCC3 | 22.4µM* | · | · | ·
CC(C)c1ccc(CN2CCc3ncc(C(=O)Nc4ccccc4)n3CC2)cc1 | 3.9%[176 µM] | · | · | ·
CCOC(=O)c1cc(-c2ccco2)nc2c1c(C)nn2-c1ccccc1Cl | 31.6µM* | · | · | ·
Cc1ccc(-c2csc(/C=C/c3ccc(C#N)cc3)n2)cc1 | -1.8% | · | · | ·
COc1ccc(/C=C(\C#N)c2nc3ccccc3[nH]2)cc1I | 6.31µM* | · | · | ·
Cc1[nH]c2c(ccc3ccccc32)c1C | 15.8µM* | · | · | ·
CCS(=O)(=O)N1CC2(CN(Cc3ccc4c(c3)OCO4)[C@@H](CO)c3[nH]c4cc(OC)ccc4c32)C1 | 14.1µM* | · | · | ·
CC(OC(=O)c1ccccc1O)C(=O)Nc1ccc2c(c1)OCO2 (stereo unspecified) | 1.5% | · | · | ·
O=C(O)c1ccc(NC(=S)NC(=O)c2ccc3ccccc3c2)cc1 | ? | -1.1% | 0.3% | 22.5%
C/C(=N\Nc1cccc(Cl)c1)c1ccncc1 | 17.8µM* | 1.3% | 2.2% | -16.5%
CCOc1ccccc1CN1CCC2(CCN(C(=O)COC)CC2)Oc2ccccc21 | -1.8% | · | · | ·
Cc1ccccc1C(=O)N/N=C/c1ccc(Sc2ccccn2)o1 | 1.0% | -2.0% | 2.3% | ·
COc1cc(C(=S)N2CCN(c3cccc(Cl)c3)CC2)ccc1O | 44.7µM* | -8.7% | -8.0% | -10.1%
OC(COCc1ccco1)CN1CCN(C(c2ccccc2)c2ccccc2)CC1 (stereo unspecified) | ? | 0.2% | -3.1% | 0.9%
O=C(C[C@H]1C[C@H](C(=O)N2CCOCC2)[C@@]2(CCC3CCCC3)c3[nH]c4cc(-c5ccco5)ccc4c3CCN2C1=O)NCCN1CCOCC1 | 44.7µM* | -15.2% | 3.3% | -7.1%
CCNC(=S)N/N=C1\CCCCc2ccccc21 | ? | 0.3% | 3.7% | -0.3%
O=C(/C=C\c1ccc(-c2ccccc2)o1)c1ccccc1 | ? | 10.7% | 0.1% | -16.5%
CCc1ccc2nc(N3C(=O)C(O)=C(C(=O)c4ccco4)C3c3cccs3)sc2c1 (stereo unspecified) | · | -6.3% | -0.5% | -18.9%
Cc1ccc(C(=O)N2CCN(c3nc4c(c(=O)n(C)c(=O)n4C)n3Cc3ccccc3)CC2)cc1 | 42.5% | · | · | ·
CCC(=O)NC(c1ccc(C)cc1)c1cc([N+](=O)[O-])c2cccnc2c1O (stereo unspecified) | 11.2µM* | -3.3% | 0.3% | 0.9%
CCCCCC(=O)Nc1cccc(C2=NOC3(C2)C[C@@H](C(N)=O)N(C(=O)c2cc([N+](=O)[O-])cc([N+](=O)[O-])c2C)C3)c1 (stereo partly specified) | ? | 0.5% | 5.8% | -2.9%
CCN1C(=O)/C(=C/c2c(C)nn(C)c2C)SC1=S | 10µM* | 2.2% | 10.2% | -7.5%
Cc1ccc(CN2C(=O)C(=O)c3cc(Br)cc(C)c32)cc1 | 14.1µM* | · | · | ·
CCN(Cc1cccc2cnccc12)CC1CCCN(CCc2cccc(F)c2)C1 (stereo unspecified) | 82.4% | · | · | ·
CSc1ccc(C2N=C(c3ccccc3)NO2)cc1 (stereo unspecified) | · | -3.4% | 0.0% | -5.0%
CCOC(=O)c1cc(-c2ccco2)nc2c1c(C)nn2-c1ccccc1 | 35.5µM*! | -3.2% | -3.1% | 15.3%
CCN(CC(=O)Nc1c(F)cccc1F)C(=O)c1ccc2ccccc2n1 | -0.9% | 0.7% | 1.2% | 13.6%
COc1ccc(OC)c(NC(=S)NCCC(c2ccccc2)c2ccccc2)c1 | 8.91µM* | -10.3% | · | ·
COC(=O)CN1C(=S)N(c2ccc(Cl)cc2)C(=O)C1CC(=O)Nc1ccc(Cl)cc1 (stereo unspecified) | 35.5µM* | -0.2% | -0.5% | 7.5%
